The structures appear in SMILES notation. Results filed as inconclusive are left out. Entries that show only a call come without a potency. The source made the active and inactive calls. Calls come from the whole dose curve; as a rule, active = well fitted activation curve with a large enough effect; inconclusive = small, poorly fitted or top-dose-only effect; inactive = flat fitted curve, though single readings scatter.

For the test, the target named is Luciferin 4-monooxygenase (Photinus pyralis) (UniProt P08659). In words: FLuc inhibitory activity for the follow-up compounds in a cell-based translational read-through assay (72 hour incubation). Conditions: GripTite 293 FLucUGA read-through, luminescence; series mostly up to 38.3 µM. The text has this: NCGC Assay Overview: Firefly (Photinus pyralis) luciferase is one of the most commonly used transcriptional reporters. It is considered one of the more dynamically responsive reporters - that is, responsive to changes in reporter transcription - as it requires no post-translational modifications and is enzymatically active directly after protein synthesis (Wood, 1998). With no endogenous expression in mammalian cells and without the requirement of external excitation, it offers very little background signal, thus generally providing excellent signal to background for most assays. Previous profiling work to determine the prevalence of compounds that affect FLuc enzymatic activity (PubChem AID 411) identified that ~3% of the MLSMR library (then at ~72K) inhibited FLuc (Auld et al., 2008). […] Of the compounds identified in this profile that inhibited FLuc, 151 compounds were selected for further analysis, in an effort to better understand their mode of inhibiting FLuc. The assay described here was to determine the activity of the compounds in a cell-based firefly luciferase reporter gene assay originally designed to identify compounds that enchanced translational read-through of a FLuc cDNA that contained a premature stop codon (Auld et al., 2009; Auld et al., 2010). Compounds that enhance translational read-through or compounds that stabilize FLuc intracellularly are identified as active compounds in the assay.
Chain of Luciferin 4-monooxygenase (Photinus pyralis) (P08659 whole entry, looked up): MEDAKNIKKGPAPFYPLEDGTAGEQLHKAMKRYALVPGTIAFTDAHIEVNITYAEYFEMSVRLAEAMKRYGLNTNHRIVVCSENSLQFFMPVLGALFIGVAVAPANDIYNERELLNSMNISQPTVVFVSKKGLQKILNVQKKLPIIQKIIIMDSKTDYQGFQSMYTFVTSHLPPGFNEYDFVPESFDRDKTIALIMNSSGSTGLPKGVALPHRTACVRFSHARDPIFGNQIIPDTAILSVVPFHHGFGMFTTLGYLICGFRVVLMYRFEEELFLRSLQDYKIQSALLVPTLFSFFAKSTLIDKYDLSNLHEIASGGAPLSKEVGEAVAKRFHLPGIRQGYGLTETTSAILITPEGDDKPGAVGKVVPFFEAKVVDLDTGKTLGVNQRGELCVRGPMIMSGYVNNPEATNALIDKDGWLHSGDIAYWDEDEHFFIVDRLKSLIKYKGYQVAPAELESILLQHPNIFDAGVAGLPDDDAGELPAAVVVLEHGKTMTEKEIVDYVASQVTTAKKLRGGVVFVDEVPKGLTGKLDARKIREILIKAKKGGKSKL
NCGC Assay Protocol Summary: Reagents: Transient transfection of FlucUGA construct: TransFast Transfection Reagent (Promega #E2431); FLucUGA construct (refer to Auld et al., 2009) #GripTite 293 MSR Cell Line (Invitrogen #R795-07) #Complete growth media: DMEM (Invitrogen #11965), 10% HIFBS, 0.1mM MEM NEAA, 5mL/L pen-strep (of 5000U/mL stock), 600ug/mL Geneticin #Assay media: DMEM without phenol red (Invitrogen #21063), 5% charcoal-stripped HIFBS (Hyclone #SH30071.03), 0.1mM MEM NEAA In-house detection reagent: 300mM Tris-HCl, 300mM Trizma base, 300mM MgCl, 1% Triton-X100, 5mM DTT, 500uM Coenzyme A trilithium salt (Sigma #C3019),450uM ATP (Sigma #A7699), 1mM D-luciferin sodium salt monohydrate (Biosynth #L8240) Control compounds used were two known firefly luciferase inhibitors (3-(5-(3-chlorophenyl)-1,2,4-oxadiazol-3-yl)benzoic acid and 5-(2-fluorophenyl)-3-phenyl-1,2,4-oxadiazole), and DMSO. Assay Summary: Transient transfection of FlucUGA construct: Day 1: GripTite cells were plated in T175 flasks at a density of 1.75 x 10^7 cells/T175 flask in complete growth media without Geneticin and allowed to grow ON in a 37 degrees Celsius incubator. Day 2: Cells in T175 flask were transfected - with 10ug of DNA and 30uL Transfast in 12mL complete growth media without serum and without Geneticin for 4 hours at 37 degrees Celsius. After incubation, cells were trypsinized, spun down, and resuspended to a concentration of 3.3 x 10^5 cells/mL in assay media. 6uL of cells in assay buffer were dispensed at 2000cells/well (3.3 x 10^5 cells/mL) into Greiner solid-white TC-treated 1536-well plates using a Multidrop Combi (Thermo Fisher Scientific). Plates were incubated for one hour at 37 degree Celsius, 95% humidity, 5% CO2. These assay plates were then treated with 23nL of compound or DMSO using a Kalypsys pin tool, which allows for delivery of a 12-point titration of each compound to the assay plate, with a final compound concentration ranging from approximately ~38uM to 0.2nM. Assay plates were then incubated for 72 hours. After incubation, plates were washed three times with DPBS (7uL/well). After the third wash, 6uL of DPBS was added to each well. 3uL of 3X luciferase detection reagent was then added to each well using a flying reagent dispenser (FRD). After a 15 minute incubation to allow for cell lysis, luciferase activity was measured using a ViewLux CCD imager (PerkinElmer), with an average exposure time of 2-12 seconds.
As to `Oc1ccc(-c2nc3ccccc3s2)c(O)c1`, the Potency is 12600 nM (active). The entry for `Cc1ccc(S(=O)(=O)N2CCN(C(=O)c3ccccc3-c3nc4ccccc4s3)CC2)c(C)c1` is “inactive”; for `CC(=O)Oc1ccc(C(=O)Nc2ccccc2C(=O)Nc2ccc(C(=O)O)cc2)cc1` it is “inactive”. The entry for `O=C(Nc1ccc(Cl)cc1-c1nc2ccccc2s1)c1ccco1` is “inactive”. The figure for `Cc1ccc2sc(-c3ccc(N)cc3)nc2c1` is 356 nM (active). For the molecule `O=C(O)c1ccc(NC(=O)c2cc(S(=O)(=O)N3CCCCC3)c(Cl)cc2Cl)cc1`, the Potency entry was “inactive”. Under `COc1ccc(-c2nc3ccccc3s2)cc1NC(=O)c1ccc(F)cc1` stands “inactive”; under `CC(C)C(=O)Nc1cccc(C(=O)Nc2ccccc2C(=O)O)c1`, “inactive”; under `CN(C)S(=O)(=O)c1ccc(C(=O)Nc2cccc(C(=O)O)c2)cc1`, “inactive”. The entry for `Cc1ccc(C(=O)Nc2ccc(C(=O)O)cc2)cc1S(=O)(=O)NCc1ccccc1` is “inactive”; for `O=C(Nc1ccc(-c2nc3ccccc3s2)cc1)C1=COCCO1` it is 318 nM (active). Take `O=C(O)c1ccc(NC(=O)c2ccccc2NC(=O)c2cccc(Br)c2)cc1`: the Potency result is “inactive”. The figure for `COc1ccc2nc(NC(=O)c3cnccn3)sc2c1` is 3560 nM (active). Under `O=C(Nc1ccccc1C(=O)O)c1cccc(S(=O)(=O)Nc2ccc(Br)cc2)c1` stands “inactive”; under `O=C(Nc1ccccc1C(=O)O)c1cc(S(=O)(=O)Nc2cccc(F)c2)ccc1Cl`, “inactive”.

On to `O=C(O)c1ccc(NC(=O)c2cccc(NC(=O)c3cccs3)c2)cc1`, for which the Potency result is “inactive”. Under `COc1ccc2nc(NC(=O)c3ccc(S(=O)(=O)N4CCCC(C)C4)cc3)sc2c1` (stereo not given) stands “inactive”; under `Cc1ccc(C(=O)Nc2cccc(C(=O)O)c2)cc1S(=O)(=O)N1CCCCC1`, 3180 nM (active). Under `CCc1noc(C)c1C(=O)Nc1nc2ccc(OC)cc2s1` stands “inactive”. The figure for `CN(C)c1cccc(C(=O)Nc2ccc(-c3nc4ccccc4s3)cc2)c1` is 1790 nM (active). `COc1ccc(Br)cc1C(=O)Nc1ccc(C(=O)O)cc1`: the Potency entry was “inactive”. The entry for `COc1ccc(NS(=O)(=O)c2cccc(C(=O)Nc3ccccc3C(=O)O)c2)cc1` is “inactive”. Take `COc1ccc2nc(NC(=O)CCc3ccc(OC)c(OC)c3)sc2c1`: the Potency result was “inactive”.

Take `Cc1cccc(C(=O)Nc2ccccc2C(=O)Nc2ccc(C(=O)O)cc2)c1`: the Potency entry is “inactive”. Take `Cc1ccc(C(=O)Nc2ccc(C(=O)O)cc2)cc1S(=O)(=O)Nc1ccccc1`: the Potency entry was “inactive”. Under `Cc1ccc(C(=O)O/N=C(\N)c2ccccn2)c(Cl)c1` stands 1260 nM (active); under `O=C(O)c1ccccc1NC(=O)c1ccccc1Nc1ccccc1`, “inactive”. The entry for `O=C(O)c1ccc(NC(=O)c2cccc(C(=O)Nc3ccc(C(=O)O)cc3)c2)cc1` is “inactive”. Under `CCOc1ccc2nc(NC(=O)c3ccccc3)sc2c1` stands 1790 nM (active); under `Cc1ccc(S(=O)(=O)N2CCOCC2)cc1C(=O)Nc1ccccc1C(=O)O`, “inactive”; under `Nc1ccc(-c2nc3cc(N)ccc3s2)cc1`, 22500 nM (active). In the case of `CC(=O)Nc1cccc(C(=O)Nc2ccccc2C(=O)O)c1`, the Potency result was “inactive”. The figure for `Cc1ccc2sc(-c3ccc(NC(=O)c4cc(-n5cnnc5)ccc4Cl)cc3)nc2c1` is 14200 nM (active); for `CCOc1ccc2nc(NC(=O)c3cccnc3)sc2c1` it is 3560 nM (active).

`Cc1cccc(C(=O)Nc2ccc(-c3nc4ccccc4s3)cc2Cl)c1`: the Potency entry was “inactive”. The entry for `CCCOc1cccc(C(=O)Nc2ccc(-c3nc4ccccc4s3)c(Cl)c2)c1` is “inactive”; for `CC(C)c1ccc(C(=O)Nc2ccc(-c3nc4ccccc4s3)c(Cl)c2)cc1` it is “inactive”; for `O=C(Nc1ccccc1C(=O)O)c1ccc(NC(=O)C2CCCCC2)cc1` it is “inactive”. With `O=C(O)c1cccc(NC(=O)c2ccc(Cl)c(S(=O)(=O)N3CCCCCC3)c2)c1`, the Potency is 283 nM (active). The entry for `O=C(Nc1ccccc1C(=O)O)c1ccc(NC(=O)C2CCCO2)cc1` (stereo not given) is “inactive”.

The values above are taken from PubChem BioAssay AID602478 (National Center for Advancing Translational Sciences (NCATS), 2012).
